86 compounds from PubChem BioAssay AID488896 (Broad Institute, 2010) can be followed below.

Hit rate of the full screen: of about 320,000 compounds, about 3,100 (0.97%) were called active.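 The calls were made as follows: active = mean replicate inhibition of at least 70% and a set share of replicates each scoring 70 or more; inconclusive = meets just one of the two criteria; inactive = fails both criteria.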 The sample as a whole holds a higher share of actives than the screen did.

The assay deals with Scavenger receptor class B member 1 (Mus musculus) (UniProt Q61009). The assay is described as follows: inhibitors of SR-BI mediated HDL lipid uptake, primary screen, ldlA[mSR-BI] cells, fluorescence, single point (AID 488896).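 Also: 0% = median of neutral control wells and 100% = median of positive control wells.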 Particulars: ldlA[mSR-BI] CHO cells, DiI-HDL uptake fluorescence, 3 h; at 12.5 µM; active compounds read high.
Scavenger receptor class B member 1 (Mus musculus), sequence (Q61009 whole entry, looked up): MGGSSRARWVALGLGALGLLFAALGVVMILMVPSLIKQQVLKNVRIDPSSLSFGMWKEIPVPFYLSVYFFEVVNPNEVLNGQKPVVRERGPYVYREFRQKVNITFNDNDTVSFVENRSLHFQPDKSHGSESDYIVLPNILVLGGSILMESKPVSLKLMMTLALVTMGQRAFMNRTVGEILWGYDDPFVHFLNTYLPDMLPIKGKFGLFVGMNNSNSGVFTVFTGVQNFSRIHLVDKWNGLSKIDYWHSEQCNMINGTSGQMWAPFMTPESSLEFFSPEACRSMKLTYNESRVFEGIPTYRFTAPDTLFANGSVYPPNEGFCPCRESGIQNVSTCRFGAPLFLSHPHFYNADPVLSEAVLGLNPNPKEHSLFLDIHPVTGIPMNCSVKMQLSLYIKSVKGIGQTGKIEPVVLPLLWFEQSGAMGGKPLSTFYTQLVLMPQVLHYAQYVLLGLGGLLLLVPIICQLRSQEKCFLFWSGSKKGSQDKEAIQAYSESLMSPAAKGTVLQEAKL
Broadly, the inhibition is the change of the read-out against control, counted positive when it falls. On to `COc1cccc(CC(=NO)c2cccc(OC)c2)c1`, for which the inhibition is 2.96% (inactive).
For the compound `CC1CN(Cc2ccco2)C(=S)N(c2ccccc2)C1=O` (stereo unspecified), the inhibition was -33.1% (inactive).
Turning to `COc1cccc(C(=O)Nc2ccc(N3CCCC3)cc2)c1`, the inhibition is 80.4% (active).
Turning to `O=C(Cc1ccc(NC(=O)C2CCCN(C(=O)C3CCCCC3)C2)cc1)Nc1cccc(C(=O)N2CCCCC2)c1` (stereo unspecified), the inhibition is 43.2% (inactive).
As to `CCC(=O)Nc1nc(C)c(C(=O)Nc2cccc(Cl)c2)s1`, the inhibition was 49.6% (inactive).
Turning to `Cc1ccc(C)c(NS(=O)(=O)c2ccc(OCC(=O)NCc3cccnc3)cc2)c1`, the inhibition was -23.5% (inactive).
For the compound `CC1C(C)N(C(=O)CCl)c2ccccc2N1C(=O)CCl` (stereo unspecified), the inhibition is -12% (inactive).
For `O=[N+]([O-])c1ccc(C=NN=Cc2ccc([N+](=O)[O-])cc2)cc1`, the inhibition is 27% (inactive).
For `COc1ccccc1/C=N/Nc1nc(C)c(C(C)=O)s1`, the inhibition was 24.4% (inactive).
Take `CCOc1ccc(C(=O)Nc2ccc(S(=O)(=O)NCC3CCCO3)cc2)cc1OCC` (stereo unspecified): the inhibition was 82.5% (active).
With `COc1cc(/C=N/NC(=O)Cc2ccccc2)cc(OC)c1OC` the figure was 3.39% (inactive).
With `Cc1ccc(SCc2c(C(=O)N/N=C/C3CC=CCC3)nnn2-c2nonc2N)cc1` (stereo unspecified) the figure was -16.5% (inactive).
Take `COc1ccc(N2CCC(CNC(=S)Nc3c(C)cccc3C)C2)cc1` (stereo unspecified): the inhibition is 80.7% (active).
With `CCC(C(=O)OCC(=O)Nc1c(Cl)cc(Cl)cc1Cl)c1ccccc1` (stereo unspecified) the figure was -13.8% (inactive); with `CCCCNCCS(=O)(=O)NCc1ccccc1`, -2.76% (inactive); with `Cc1cc(OCCCC(=O)Nc2cc(S(=O)(=O)N3CCOCC3)ccc2N2CCOCC2)ccc1Cl`, 17.2% (inactive).
As for `O=C1OCC2=C1C(c1ccc(Cl)cc1)c1cc3c(cc1O2)OCO3` (stereo unspecified), the figure is 14% (inactive).
In the case of `CC(C)(C)c1ccc(C(=O)NCCC(=O)NCc2ccco2)cc1`, the inhibition is -4.1% (inactive).
Consider `CCCC(=O)N1CCN(c2nnc(-c3ccc(C)cc3)c3ccccc23)CC1`, for which the inhibition is 76.8% (active).
As for `CCCOC(=O)c1[nH]c2c(c1C)C(=O)CC(c1cccs1)C2` (stereo unspecified), the inhibition is 59.1% (inactive).
`N=C1c2ccccc2-c2ccccc21`: the inhibition is -9.24% (inactive).
With `Cc1cccc(NC(=O)c2sc3nc(N4CCOCC4)c4c(c3c2N)CCCC4)c1` the figure was 68% (inactive); with `COc1ccc(S(=O)(=O)N2CCCCC2)cc1NC(=O)c1cc([N+](=O)[O-])ccc1N1CCOCC1`, 23.2% (inactive).
On to `O=C(Nc1ccc(S(=O)(=O)Nc2nccs2)cc1)c1cccc(S(=O)(=O)N2CCOCC2)c1`, for which the inhibition is -0.76% (inactive).
Consider `O=C(Cc1ccc(NC(=O)C2CCCN(C(=O)CCc3ccccc3)C2)cc1)Nc1ccc(C(=O)N2CCOCC2)cc1` (stereo unspecified), for which the inhibition was 58.6% (inactive).
As to `COc1ccc(Cl)cc1C=CC=NNC(=O)c1ccncc1`, the inhibition was 70% (inactive).
With `COC(=O)C1=CN(C)C=C(C(=O)OC)C1c1ccc(Cl)cc1Cl` the figure was -0.162% (inactive); with `CC(C)(C)S(=O)(=O)N1Cc2cc(CO)cc(CCO)c2[C@H]1CCO`, 2.47% (inactive); with `CSCCC(NC(=O)COc1ccccc1)C(=O)OCc1ccc(Cl)cc1` (stereo unspecified), -22.7% (inactive).
`O=C(O)c1ccc(/C=N/NC(=O)c2ccc(Br)cc2)cc1`: the inhibition is -48.4% (inactive).
As to `CCOc1ccc(NC(=O)Nc2cc(C)ccc2OC)cc1`, the inhibition was 10.4% (inactive).
Take `COc1ccc(C(CNC(=O)c2cccc(S(=O)(=O)Nc3ccc(Br)cc3)c2)N(C)C)cc1` (stereo unspecified): the inhibition was -24.3% (inactive).
In the case of `COc1ccc(-c2sc3ccc(OC)cc3c2C#Cc2ccccn2)cc1`, the inhibition was 56.6% (inactive).
For the compound `CCC1CCCCN1C(=S)Nc1ccc(C(C)=O)cc1` (stereo unspecified), the inhibition was -13.3% (inactive).
Turning to `NC(=O)C1(N2CCCC2)CCN(Cc2ccccc2)CC1`, the inhibition is -9.32% (inactive).
As to `Cc1ncc(CO)c(/C=N/NC(=O)c2cccc(S(=O)(=O)N3CCCC3)c2)c1O`, the inhibition was 84.8% (active).
Regarding `CCOc1ccc(NC(=O)c2ccc(NC(=O)C3CCCO3)cc2)cc1` (stereo unspecified), the inhibition was 24.7% (inactive).
Turning to `CC(=O)Oc1ccc(OC(C)=O)c2c1C1C=CC2CC1`, the inhibition was -21.7% (inactive).
As for `O=S(=O)(Cc1ccc(Cl)cc1Cl)c1ccc(Cl)cc1`, the figure is 15.8% (inactive); as for `O=C(O)c1ccc(Cn2cnc3c(=S)nc[nH]c32)cc1`, -20.4% (inactive).
Turning to `O=C(O)C(CCc1ccccn1)c1ccccc1` (stereo unspecified), the inhibition is 11.9% (inactive).
With `Cc1ccc(OCCNC(=O)c2cccc(S(=O)(=O)N3CCN(Cc4ccccc4)CC3)c2)cc1`, the inhibition is 20.6% (inactive).
Consider `CN(C)c1ccc(Nc2c3c4c(cccc4n(C)c2=O)C(=O)c2ccccc2-3)cc1`, for which the inhibition was 99.9% (active).
For the compound `COc1ccc(CNC(=O)COC(=O)C2=Cc3ccccc3OC2)cc1`, the inhibition is -3.54% (inactive).
Consider `COc1cccc2c1C(=O)c1c(O)c3c(c(O)c1C2=O)CC(O)(C(C)=NNC(=O)c1ccc(Cl)c(Cl)c1)CC3OC1CC(N)C(O)C(C)O1` (stereo unspecified), for which the inhibition is 33.2% (inactive).
For the compound `COc1ccc(C(=O)Nc2ccc(N3CCC(C)CC3)cc2)cc1Br`, the inhibition was 94.5% (active).
For the compound `O=C1C=C(NS(=O)(=O)c2ccccc2)C(=O)c2ccccc21`, the inhibition was -17.2% (inactive).
Regarding `COc1ccc(CCNC(=O)c2ccc(NC(=O)CC3SC(N4CCCCC4)=NC3=O)cc2)cc1OC` (stereo unspecified), the inhibition was 66.6% (inactive).
`COc1ccc(/C=N/NC(=O)CNC(=O)c2ccc(S(=O)(=O)N3CCCC3)cc2)c(OC)c1`: the inhibition is 84.2% (active).
As for `O=C(N/N=C/c1cc([N+](=O)[O-])ccc1O)/C(=C\c1cccs1)NC(=O)c1ccccc1`, the inhibition is 113% (active).
With `CC(C)(C)C(=O)Nc1cccc(-c2ccc[nH]2)n1` the figure was -5.41% (inactive); with `O=C(O)c1ccccc1C(=O)Nc1nc(-c2ccccc2)cs1`, -7.75% (inactive); with `Cc1c(Cl)c([N+](=O)[O-])nn1Cc1ccc(C(=O)N/N=C\c2cc(Cl)ccc2O)o1`, 129% (active).
On to `N#CCc1c[nH]c2ccc([N+](=O)[O-])cc12`, for which the inhibition was -13.4% (inactive).
On to `CCOc1ccc2c(c1)C(c1ccc(C)cc1)=NNC(c1ccc(C)cc1)=N2`, for which the inhibition is 85.5% (active).
Regarding `CCCc1cc(=O)[nH]c(SCC(=O)c2cc(C)n(CCC)c2C)n1`, the inhibition is 10.7% (inactive).
Regarding `Cc1cccc(NC(=O)c2cc([N+](=O)[O-])ccc2N2CCN(C)CC2)c1`, the inhibition is 13.3% (inactive).
With `COc1cccc(N(CC(=O)NC2CCCC2)C(=O)Cn2nnc(-c3ccc(C)cc3)n2)c1` the figure was 73.6% (active).
On to `COc1cc(C(=O)NNC(=O)c2ccc(S(=O)(=O)N3CCCCC3)cc2)cc(OC)c1OC`, for which the inhibition is -0.571% (inactive).
As for `CC(C)=C(NC(=O)c1ccccc1)C(=O)N/N=C(\C)c1ccccc1O`, the figure is -7.68% (inactive); as for `COc1ccccc1C(=O)NC(=S)Nc1ccccc1N1CCCCC1`, 49.6% (inactive); as for `Cc1ccc(NS(=O)(=O)c2ccc(C)c(NC(=O)COc3ccc4ccccc4c3)c2)c(C)c1`, 78.5% (active).
On to `CC12CCCCC1=CC(=O)CC2` (stereo unspecified), for which the inhibition is -0.111% (inactive).
On to `CCc1ccc(C(=O)C(C)OC(=O)CN2C(=O)NC3(CCCC3)C2=O)cc1` (stereo unspecified), for which the inhibition was -13.5% (inactive).
For `COc1ccc(CNC(=O)CN2C(=O)c3ccccc3S2(=O)=O)cc1`, the inhibition is -16.4% (inactive).
Consider `COc1cccc(C(=O)Nc2cc3c(cc2Br)OCCCO3)c1`, for which the inhibition was 83.6% (active).
With `CC(C)(C)C(=O)Nc1ccc(C(=O)N/N=C/c2ccccc2OC(=O)c2ccc(Cl)cc2Cl)cc1`, the inhibition was 94.1% (active).
With `O=C(OCCOc1ccccc1F)c1cc(S(=O)(=O)N2CCOCC2)ccc1F` the figure was 12.6% (inactive).
With `COc1cccc(/C=C2\SC(=N)N(c3ccc(F)cc3)C2=O)c1` the figure was 80.3% (active).
For `CC/C(=C\c1ccc(Cl)cc1)c1ccncc1`, the inhibition was 29.1% (inactive).
As for `CC(=O)OC1CCC2(C)C(=CCC3C4CC(=O)N(O)C(=O)C4(C)CCC32)C1` (stereo unspecified), the figure is -19% (inactive); as for `NC(CSC1(c2ccccc2)c2ccccc2-c2ccccc21)C(=O)O` (stereo unspecified), -5.45% (inactive).
On to `CCC(=O)Nc1sc(C(=O)Nc2ccccc2)c(C)c1C(=O)OC`, for which the inhibition was 68.4% (inactive).
For the compound `COc1ccc(C(=O)Nc2ccc3nc(N4CCCCC4)cc(C)c3c2)cc1OC`, the inhibition was 44.3% (inactive).
In the case of `NC(=O)c1ccc(N2CCCC2)nc1`, the inhibition is -0.443% (inactive).
As for `CCOC(=O)N1CCN(CC(=O)Nc2ccc(F)cc2)CC1`, the figure is -2.83% (inactive); as for `COC(=O)c1cc(Oc2ccc(S(=O)(=O)N3CCOCC3)cc2[N+](=O)[O-])cc(C(=O)OC)c1`, 70.8% (active); as for `CCOC(=O)CCC(NC(=O)c1ccc(CNc2nc3cc(C(F)(F)F)ccc3nc2C(=O)OCC)cc1)C(=O)OCC` (stereo unspecified), 43.7% (inactive).
As for `CC[C@]12c3[nH]c4cc(CCC(=O)N(C)C)ccc4c3CCN1C(=O)[C@@H](CC(=O)NCC13CC4CC(CC(C4)C1)C3)C[C@@H]2C(=O)N1CCN(C(=O)C2CC2)CC1`, the figure is 1.08% (inactive).
As for `Cc1cccc(NC(=O)Nc2ccc(OCc3ccccc3)cc2)n1`, the figure is 17.6% (inactive); as for `O=C1C[C@@H]2c3c(cccc3CN1Cc1ccccc1)C[C@@H](O)[C@H]2O`, -2.09% (inactive).
On to `CCOc1ccc(/C=C(/C#N)c2nnc(N3CCOCC3)n2-c2ccccc2)cc1OC`, for which the inhibition was -9.11% (inactive).
For `CCN(CC)c1ccc(C(=O)N/N=C/c2ccc(N3CCOCC3)cc2)cc1`, the inhibition is 25% (inactive).
For the compound `COc1cccc(C(=O)Nc2nnc(S(=O)(=O)N3CCCCC3)s2)c1`, the inhibition is -13.3% (inactive).
As for `CCCC(=O)Nc1ccc(Cl)c(NC(=O)c2ccc(Br)o2)c1`, the inhibition is 70.8% (active).
`CC1(C)C(=O)CCC2(C)C1=CCC1C2C(=O)CC2(C)C1CCC2(O)C(=O)CO` (stereo unspecified): the inhibition was -7.32% (inactive).
